Screens from PubChem BioAssay.
KB-V1 cytotox: qHTS assay for MDR1-selective chemotherapeutics: Primary screen using the drug-selected MDR subline cells KB-V1. KB-V1 MDR cells viability, CellTiter-Glo, 72 h. Potency, µM (doses to about 46.1 µM), hits mostly cytotoxic. 3.4% of 400,000 active; also: nearly all actives have a fitted effect of over 60% in size
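Readout: CellTiter-Glo luminescence, 10 min after addition. Cells: KB-V1 MDR subline, 72 h at 37 degrees C with compound. Analysis: corrected, normalized data fitted to concentration-effect curves.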
TDP1 cell noCPT: qHTS for Inhibitors of human tyrosyl-DNA phosphodiesterase 1 (TDP1): qHTS in cells in absence of CPT; DT40 Tdp1-/- hTDP1 cells, no CPT, ATP luminescence, 48 h; Potency, µM (doses to about 46.2 µM), most hits filed as inhibitors; 15% of 420,000 active; AID 686978, 2013; also: nearly all actives have a fitted effect of over 55% in size
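No-CPT arm: Tdp1-/-;hTDP1 DT40 cells (400/well) plus compounds, incubated ≥48 hr at 37 °C. Readout CellTiter-Glo luminescence.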
HT1080NT lethal: qHTS for induction of synthetic lethality in tumor cells producing 2HG: qHTS for the HT-1080-NT fibrosarcoma cell line; AID 686970, 2013; Potency, µM (highest dose often 46.1 µM), actives largely listed as cytotoxic; 1.6% of 360,000 active; HT-1080-NT fibrosarcoma viability, CellTiter-Glo ATP luminescence, 48 h;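 also: NT is the 2HG producing partner of a matched IDH1 knockdown line; nearly all actives have a fitted effect of over 55% in size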
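750 cells/well, RPMI + 5% FBS; 2 h settle, compound pin-transfer, 48 h at 37 degrees C. CellTiter-Glo 10 min RT, luminescence. Normalized to DMSO and media-only wells.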
HT1080 IDH1KD tx: qHTS for induction of synthetic lethality in tumor cells producing 2HG: qHTS for the HT-1080-IDH1KD cell line; 2% of 360,000 active; HT-1080 IDH1 knockdown viability, ATP luminescence, 48 h; Potency, µM (titrated, usually from 46.1 µM), usual class: cytotoxic
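Knockdown cells (IDH1KD HT-1080) received compounds 2 h after plating at 750 cells/well and were kept 48 h at 37 °C in 5% FBS RPMI. A CellTiter-Glo luminescence read gave % activity for curve fitting.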
DT40 TDP1 CPT: qHTS for Inhibitors of human tyrosyl-DNA phosphodiesterase 1 (TDP1): qHTS in cells in presence of CPT. chicken DT40 Tdp1-/-;hTDP1 cells + 20 nM CPT, ATP luminescence, 48 h. Potency, µM (highest dose often 46.2 µM), usual class: inhibitors. 12% of 420,000 active. AID 686979, 2013; also: nearly all actives have a fitted effect of over 55% in size
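Chicken DT40 Tdp1-/- cells stably complemented with human TDP1 were seeded at 400 cells/well in medium containing 20 nM camptothecin, exposed to pin-transferred compounds, and grown at 37 °C for at least 48 hr. Viability was read as ATP luminescence.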
KB-3-1 tox: qHTS assay for MDR1-selective chemotherapeutics: Primary screen using the parental adenocarcinoma cell KB-3-1 | KB-3-1 viability, CellTiter-Glo ATP luminescence, 72 h | Potency, µM (doses to about 46.1 µM), hits mostly cytotoxic | 1.4% of 400,000 active | AID 1347075, 2019; also: nearly all actives have a fitted effect of over 60% in size
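Parental KB-3-1 viability, qHTS format: 72 h compound exposure, 37 °C; CellTiter-Glo; media-only wells and DMSO plates as controls; concentration-effect fits on corrected data.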
Of the large screens only hits and unclear results are named; the others gave an inactive call. Compounds with a hit are over-represented: about 19% of the library has one in this group of screens. Calls follow the shape of the dose curve; as a rule, active = well fitted curve in the direction sought with a large enough effect; inconclusive = small, poorly fitted or top-dose-only effect, or another doubt; inactive = no such curve, though single readings can be large; an effect the other way counts as inactive or inconclusive.

CCCN1C(=O)c2ccccc2NC1c1ccc(OC)c(COc2cccc(C)c2C)c1 (stereo not given)	KB-V1 cytotox inconclusive, TDP1 cell noCPT 15.8µM, DT40 TDP1 CPT inconclusive, KB-3-1 tox inconclusive (no result: HT1080NT lethal, HT1080 IDH1KD tx)
COc1cc(/C=C2/CCCC(C(=O)C(F)(F)F)=C2O)ccc1O	none
Cc1cc(C)c2nc(/N=C(\N)NC(=O)c3ccccc3)nc(C)c2c1	TDP1 cell noCPT 16µM
Cc1ccc(C(=O)c2cc3c(cc2[N+](=O)[O-])OCCO3)cc1	TDP1 cell noCPT inconclusive
COc1cc(C(=O)O/N=C2\C=CC(=O)C(C)=C2)cc(OC)c1OC	KB-V1 cytotox inconclusive, TDP1 cell noCPT 16.4µM, HT1080NT lethal 23.1µM, HT1080 IDH1KD tx inconclusive, DT40 TDP1 CPT 6.51µM, KB-3-1 tox inconclusive
COc1ccc(C(=O)NC2CCCN(Cc3ccc(Cl)cc3)C2)c(OC)c1 (stereo not given)	KB-V1 cytotox inconclusive, TDP1 cell noCPT 12µM, HT1080NT lethal inconclusive, DT40 TDP1 CPT 16µM, KB-3-1 tox inconclusive
COc1ccc(OC)c(-c2ccnc(-n3ncc(C(=O)N4CCN(CCO)CC4)c3C3CC3)n2)c1	none (no result: KB-V1 cytotox, HT1080NT lethal, HT1080 IDH1KD tx, KB-3-1 tox)
Cc1ccc(C(C)C)c(OCCNC(=O)c2ccccc2O)c1	KB-V1 cytotox inconclusive, TDP1 cell noCPT 26µM, HT1080NT lethal inconclusive, HT1080 IDH1KD tx inconclusive, DT40 TDP1 CPT 15µM
CC1CCc2c(sc3nc(CN4CCOCC4)nc(Sc4ccccc4)c23)C1 (stereo not given)	KB-V1 cytotox 8.2µM, TDP1 cell noCPT 21µM, DT40 TDP1 CPT inconclusive
O=C(O)CN1CCN(Cc2ccccc2)C1=O	none
Cc1cc(Cl)ccc1Nc1ncnc2onc(C)c12	KB-V1 cytotox inconclusive, TDP1 cell noCPT inconclusive, DT40 TDP1 CPT inconclusive (no result: HT1080NT lethal, HT1080 IDH1KD tx)
COC(=O)CCCC1=CC2=C(c3ccccc3)C(=O)C(C)(OC(=O)C3CCCC3)C(=O)C2=CN1CC1CC1 (stereo not given)	none
CC(C)C(N)c1csc(Nc2ccc(C(=O)N(C)Cc3ccccc3)cn2)n1 (stereo not given)	TDP1 cell noCPT inconclusive, HT1080NT lethal 14.6µM, HT1080 IDH1KD tx 14.6µM, DT40 TDP1 CPT inconclusive
COC(=O)c1cc(NC(=O)c2cc(-c3ccc(C(F)(F)F)cc3)oc2C(F)(F)F)ccc1N1CCOCC1	KB-V1 cytotox inconclusive, TDP1 cell noCPT 21µM, DT40 TDP1 CPT inconclusive, KB-3-1 tox inconclusive
COc1ccc(/C=N/NC(=O)CCn2nc(C)cc2C)cc1	KB-3-1 tox inconclusive
COc1ccc(-c2nn(-c3ccccc3)cc2C(=O)Nc2ccccc2OC)cc1	TDP1 cell noCPT 20.6µM, DT40 TDP1 CPT 16.4µM (no result: HT1080NT lethal, HT1080 IDH1KD tx)
COc1ccc(C(=O)N2CCC2(C)C(=O)O)cc1C(F)(F)F (stereo not given)	HT1080NT lethal inconclusive
Cc1ccc(-n2nc(C)c3c(C)cc(=O)n(CC(=O)N4CCCc5ccccc54)c32)cc1	none (no result: HT1080NT lethal, HT1080 IDH1KD tx)
CC1CCCN(C(=O)COC(=O)c2cc(-c3cccs3)nn2-c2ccccc2)C1 (stereo not given)	none
c1ccc(Cn2ncc3c(N4CCN(C(c5ccccc5)c5ccccc5)CC4)ncnc32)cc1	KB-V1 cytotox inconclusive, TDP1 cell noCPT 20.6µM, DT40 TDP1 CPT 18.4µM, KB-3-1 tox inconclusive
O=C(CCN1CCN(Cc2ccccc2)CC1)Nc1cccc(Cl)c1	KB-V1 cytotox 23µM, TDP1 cell noCPT inconclusive, DT40 TDP1 CPT inconclusive
COc1ccc(NC(=O)c2cccc(NC(=O)C3C4CC5OC(=O)C3C5C4)c2)c(OC)c1 (stereo not given)	KB-V1 cytotox inconclusive, KB-3-1 tox inconclusive
